Experimental data reported in PubChem BioAssay (NCATS).
Where “and” joins values, the source holds several entries; their conditions need not be identical. Equal values may be shown once. Results filed as inconclusive are left out. Entries that show only a call come without a potency. Calls of active or inactive are those of the source. Unless noted, the call rests on the fitted dose curve; in most records, active means well fitted curve in the direction sought with a large enough effect in the repeat runs; inconclusive means weak or mixed curves; inactive means no such curve, though single readings can be large; an effect the other way counts as inactive or inconclusive.

System: not listed separately
Assay: Primary qHTS for small molecule stabilizers of the endoplasmic reticulum resident proteome: Secreted ER Calcium Modulated Protein (SERCaMP) assay (AID 1508630; active means well fitted curve in the direction sought with a large enough effect; an effect the other way counts as inactive or inconclusive)
Settings: SH-SY5Y GLuc-SERCaMP (Gaussia luciferase released on ER calcium loss) secretion, thapsigargin, luminescence; series mostly up to 38.4 µM
Summary of the method: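 The SH-SY5Y reporter protocol was run at 3 concentrations up to 38.3 uM (primary) or 11 concentrations (follow-up): 16 h compound, 100 nM thapsigargin for 4 h, then extracellular luciferase luminescence.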

Row | Structure (SMILES) | Potency | activity change, negative = inhibition
1 | Cc1cc(CN2CCN(c3c(Br)cnc4nc(-c5ccc(N6CCN(C)CC6)cc5)[nH]c34)CC2)no1 | inactive | –
2 | O=C(c1ccc(Nc2nccc(-c3cc4ccccc4s3)n2)cc1)N1CCC(N2CCCC2)CC1 | inactive | –
3 | COc1cc(-c2nn(C3CCC(N4CCN(C(C)=O)CC4)CC3)c3ncnc(N)c23)ccc1NC(=O)c1cc2ccccc2n1C (centres undefined) | inactive | –
4 | COc1ccc(CC2c3cc(OC)c(OC)cc3CC[N+]2(C)CCC(=O)OCCCCCOC(=O)CC[N+]2(C)CCc3cc(OC)c(OC)cc3C2Cc2ccc(OC)c(OC)c2)cc1OC (centres undefined) | – | 101% [at 7.35 µM] (inactive)
5 | Cc1coc2c1C(=O)C(=O)c1c-2ccc2c1CCCC2(C)C | inactive | –
6 | COc1cccc(-c2ccc(NC(=O)C3=C(C(=O)O)CCC3)c(F)c2)c1 | inactive | –
7 | Cc1cc(Nc2ncnc3ccc(-c4ccc(CNCCS(C)(=O)=O)o4)cc23)ccc1Oc1ccn2ncnc2c1 | inactive | –
8 | C=CC(=O)Nc1cc2c(Nc3ccc(F)c(Cl)c3)ncnc2cc1OCCCN1CCOCC1 | inactive | –
9 | CC(C)Nc1cc(C(F)(F)F)cc2nc(NC(=O)c3cccnc3)nn12 | inactive | –
10 | C=CCn1c(=O)c2cnc(Nc3ccc(N4CCN(C)CC4)cc3)nc2n1-c1cccc(C(C)(C)O)n1 | inactive | –
11 | Cc1ccc(CN2CCNCC2)cc1NC(=O)CNc1ccc(F)c(F)c1 | inactive | –
12 | CNC(=O)c1ccc(-c2cnc3ncc(Cc4ccc5ncccc5c4)n3n2)cc1F | inactive | –
13 | COc1cc(C(=O)NS(=O)(=O)c2ccccc2C)ccc1Cc1cn(C)c2ccc(NC(=O)OC3CCCC3)cc12 | inactive | –
14 | CNc1nccc(-c2cccnc2Oc2cc(C(=O)Nc3cccc(C(F)(F)F)c3)ccc2C)n1 | inactive | –
15 | NC1(Cc2ccc(Cl)cc2)CCN(c2ncnc3[nH]ccc23)CC1 | inactive | –
16 | COc1cc2c(Oc3ccc(NC(=O)C4(C(=O)Nc5ccc(F)cc5)CC4)cc3F)ccnc2cc1OCCCN1CCOCC1 | inactive | –
17 | Clc1cccc(-c2nnnn2Cc2cccnc2)c1Cl | inactive | –
18 | CNC(=O)c1ccccc1Nc1nc(Nc2ccc(N3CCOCC3)cc2OC)ncc1Cl | inactive | –
19 | C=C1C(=CC=C2CCC[C@]3(C)[C@@H]([C@H](C)C=C[C@H](C)C(C)C)CC[C@@H]23)C[C@@H](O)C[C@@H]1O | inactive | –
20 | CC1(O)CC(c2nc(-c3ccc4ccc(-c5ccccc5)nc4c3)c3c(N)nccn23)C1 (centres undefined) | inactive | –
21 | CC(C)(O)c1cc2nc(-c3cnc(N)nc3)nc(N3CCOCC3)c2s1 | inactive | –

Target: Cytochrome P450 2D6 (Homo sapiens) (UniProt P10635)
Sequence (P10635 whole entry, looked up): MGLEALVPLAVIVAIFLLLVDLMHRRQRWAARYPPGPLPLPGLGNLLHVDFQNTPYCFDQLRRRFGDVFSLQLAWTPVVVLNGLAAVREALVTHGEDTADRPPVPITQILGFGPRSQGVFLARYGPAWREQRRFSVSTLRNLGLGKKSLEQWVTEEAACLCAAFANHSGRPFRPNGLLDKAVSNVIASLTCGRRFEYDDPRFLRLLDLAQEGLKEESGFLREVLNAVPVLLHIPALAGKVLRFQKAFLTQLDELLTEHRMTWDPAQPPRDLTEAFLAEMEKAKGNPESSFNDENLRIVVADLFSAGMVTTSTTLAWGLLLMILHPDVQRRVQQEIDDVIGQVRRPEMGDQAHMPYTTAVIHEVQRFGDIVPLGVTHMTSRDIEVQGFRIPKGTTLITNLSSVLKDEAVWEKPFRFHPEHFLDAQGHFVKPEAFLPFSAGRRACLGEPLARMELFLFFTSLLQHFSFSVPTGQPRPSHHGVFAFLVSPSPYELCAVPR
Assay: Cytochrome P450 family 2 subfamily D member 6 (CYP2D6) small molecule antagonists: luciferase biochemical (cell-free) qHTS assay (AID 1645840); further: nearly all actives have a fitted effect of over 55% in size; further: potency means the concentration at half of the fitted maximal effect
Settings: P450-Glo CYP2D6 enzyme, luciferin luminescence, 1 h; series mostly up to 57.4 µM
Summary of the method: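 P450-Glo CYP2D6 system: proluciferin substrate converted by enzyme to luciferin, read by luminescence proportional to activity. Enzyme-substrate mix with compound 10 min at room temperature, then NADPH regeneration 1 h before detection reagent.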

Row | Structure (SMILES) | Potency
22 | COc1cc(C(=O)N2CCC(N3CCN(C)CC3)CC2)ccc1Nc1ncc2c(n1)N(C)c1ccccc1C(=O)N2C | inactive
23 | O=C(Cc1ccc(-c2ccc(OCCN3CCOCC3)cc2)cn1)NCc1ccccc1 | inactive
24 | O=C(O)C1(Cc2cccc(Nc3nccs3)n2)CCC(Oc2cccc(Cl)c2F)CC1 (centres undefined) | inactive
25 | CCS(=O)(=O)c1cccc(-c2cc(C(=O)NC3CCN(C)CC3)c(C)c3[nH]c4ncc(C)cc4c23)c1 | inactive
26 | CN1CCC(CNc2ccc3ncc(-c4cccc(OC(F)(F)F)c4)n3n2)CC1 | 2.39 µM (active)
27 | CCn1cc(-c2ccnc3[nH]c(-c4cccc(CN(C)C)c4)cc23)c(-c2ccc(NC(=O)N(C)C)cc2)n1 | 19 µM (active)
28 | Cc1coc2c1C(=O)C(=O)c1c-2ccc2c1CCCC2(C)C | 23.9 µM (active)
29 | CC(C)Nc1cc(C(F)(F)F)cc2nc(NC(=O)c3cccnc3)nn12 | inactive
30 | C=CCn1c(=O)c2cnc(Nc3ccc(N4CCN(C)CC4)cc3)nc2n1-c1cccc(C(C)(C)O)n1 | inactive
31 | Clc1cccc(-c2nnnn2Cc2cccnc2)c1Cl | inactive
32 | CC(C)(O)c1cc2nc(-c3cnc(N)nc3)nc(N3CCOCC3)c2s1 | inactive

Target: Cytochrome P450 2C9 (Homo sapiens) (UniProt P11712)
Sequence (P11712 whole entry, looked up): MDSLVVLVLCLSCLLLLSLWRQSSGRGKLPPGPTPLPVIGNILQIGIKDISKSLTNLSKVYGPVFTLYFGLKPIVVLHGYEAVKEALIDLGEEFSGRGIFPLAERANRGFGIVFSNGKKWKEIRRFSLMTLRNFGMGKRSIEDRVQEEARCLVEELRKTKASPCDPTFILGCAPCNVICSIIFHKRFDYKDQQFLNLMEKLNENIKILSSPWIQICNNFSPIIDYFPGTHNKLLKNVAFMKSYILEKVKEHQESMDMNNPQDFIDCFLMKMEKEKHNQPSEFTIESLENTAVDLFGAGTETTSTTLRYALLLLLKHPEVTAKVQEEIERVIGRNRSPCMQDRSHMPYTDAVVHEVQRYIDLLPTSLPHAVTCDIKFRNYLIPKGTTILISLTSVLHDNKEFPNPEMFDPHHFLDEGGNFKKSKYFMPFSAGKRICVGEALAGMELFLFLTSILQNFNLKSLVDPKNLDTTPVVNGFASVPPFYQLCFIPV
Assay: Cytochrome P450 family 2 subfamily C member 9 (CYP2C9) small molecule antagonists: luciferase biochemical (cell-free) qHTS assay (AID 1645842); further: nearly all actives have a fitted effect of over 55% in size; further: potency means the concentration at half of the fitted maximal effect
Settings: P450-Glo CYP2C9 enzyme assay, luciferin luminescence; series mostly up to 57.4 µM
Summary of the method: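 P450-Glo CYP2C9 system: proluciferin substrate with enzyme in mix containing 0.4% BSA, 10 min at room temperature, then NADPH regeneration solution added and incubated 1 h at 37C. Detection reagent stopped reaction; luminescence read after 20 min as RLU.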

Row | Structure (SMILES) | Potency
33 | CC(C)c1cc(-c2n[nH]c(=O)n2-c2ccc3c(ccn3C)c2)c(O)cc1O | 1.69 µM (active)
34 | Cn1c2cc(S(C)=O)sc2c2cnn(Cc3cccc(N)c3)c(=O)c21 (centres undefined) | 19 µM (active)
35 | CNC(=O)CN1CCC(Oc2cc3c(Nc4cccc(Cl)c4F)ncnc3cc2OC)CC1 | 9.52 µM (active)
36 | COc1cccc(Nc2c(C(N)=O)cnc3c(C)cc(S(=O)(=O)c4cccc(C(=O)N(C)C)c4)cc23)c1 | 0.849 µM (active)
37 | O=C(O)C1(Cc2cccc(Nc3nccs3)n2)CCC(Oc2cccc(Cl)c2F)CC1 (centres undefined) | 7.56 µM (active)
38 | NC(=O)c1cccc2cn(-c3ccc([C@@H]4CCCNC4)cc3)nc12 | inactive
39 | Cn1c(CNc2ccc(C(=N)N)cc2)nc2cc(C(=O)N(CCC(=O)O)c3ccccn3)ccc21 | 10.7 µM (active)
40 | CCS(=O)(=O)c1cccc(-c2cc(C(=O)NC3CCN(C)CC3)c(C)c3[nH]c4ncc(C)cc4c23)c1 | 4.77 µM (active)
41 | Cc1c(Cn2c(C)nc3c(C(=O)O)cc(N4CCOCC4)cc32)cccc1C(F)(F)F | inactive
42 | CCn1cc(-c2ccnc3[nH]c(-c4cccc(CN(C)C)c4)cc23)c(-c2ccc(NC(=O)N(C)C)cc2)n1 | 21.3 µM (active)
43 | CC1COC2(CCN(c3nc(=O)c4cc(C(F)(F)F)cc([N+](=O)[O-])c4s3)CC2)O1 (centres undefined) | inactive
44 | Cc1cc(CN2CCN(c3c(Br)cnc4nc(-c5ccc(N6CCN(C)CC6)cc5)[nH]c34)CC2)no1 | 9.52 µM (active)
45 | O=C(c1ccc(Nc2nccc(-c3cc4ccccc4s3)n2)cc1)N1CCC(N2CCCC2)CC1 | inactive
46 | COc1cc(-c2nn(C3CCC(N4CCN(C(C)=O)CC4)CC3)c3ncnc(N)c23)ccc1NC(=O)c1cc2ccccc2n1C (centres undefined) | 3.01 µM (active)
47 | COc1ccc(CC2c3cc(OC)c(OC)cc3CC[N+]2(C)CCC(=O)OCCCCCOC(=O)CC[N+]2(C)CCc3cc(OC)c(OC)cc3C2Cc2ccc(OC)c(OC)c2)cc1OC (centres undefined) | inactive
48 | COc1cccc(-c2ccc(NC(=O)C3=C(C(=O)O)CCC3)c(F)c2)c1 | 21.3 µM (active) and 26.8 µM (active)
49 | Cc1cc(Nc2ncnc3ccc(-c4ccc(CNCCS(C)(=O)=O)o4)cc23)ccc1Oc1ccn2ncnc2c1 | 12 µM (active)
50 | C=CC(=O)Nc1cc2c(Nc3ccc(F)c(Cl)c3)ncnc2cc1OCCCN1CCOCC1 | inactive
51 | Cc1ccc(CN2CCNCC2)cc1NC(=O)CNc1ccc(F)c(F)c1 | inactive
52 | CNC(=O)c1ccc(-c2cnc3ncc(Cc4ccc5ncccc5c4)n3n2)cc1F | 2.13 µM (active)
53 | COc1cc(C(=O)NS(=O)(=O)c2ccccc2C)ccc1Cc1cn(C)c2ccc(NC(=O)OC3CCCC3)cc12 | 13.8 µM (active)
54 | CNc1nccc(-c2cccnc2Oc2cc(C(=O)Nc3cccc(C(F)(F)F)c3)ccc2C)n1 | 3.01 µM (active)
55 | NC1(Cc2ccc(Cl)cc2)CCN(c2ncnc3[nH]ccc23)CC1 | inactive
56 | COc1cc2c(Oc3ccc(NC(=O)C4(C(=O)Nc5ccc(F)cc5)CC4)cc3F)ccnc2cc1OCCCN1CCOCC1 | 3.01 µM (active)
57 | CNC(=O)c1ccccc1Nc1nc(Nc2ccc(N3CCOCC3)cc2OC)ncc1Cl | 0.301 µM (active)
58 | C=C1C(=CC=C2CCC[C@]3(C)[C@@H]([C@H](C)C=C[C@H](C)C(C)C)CC[C@@H]23)C[C@@H](O)C[C@@H]1O | 9.52 µM (active)
59 | CC1(O)CC(c2nc(-c3ccc4ccc(-c5ccccc5)nc4c3)c3c(N)nccn23)C1 (centres undefined) | 2.13 µM (active) and 952 nM (active)
